From PubChem BioAssay AID1159580 (chemical genetic matrix, 2015)
Where “and” joins values, the source holds several entries; their conditions need not be identical. Identical values can stand only once. Screen size: about 5,500 compounds; about 2,000 (36%) were called active. Inconclusive results (about 18%) are left out. No stated cut-off is given here; in the data, active means normalized growth mostly below about 0.91 (no sharp cut-off); inconclusive means no clear call, values can overlap the other calls; inactive means mostly above about 0.92. Some of the results follow. More than one record can exist for a structure, and the calls need not agree.

Assay: chemical genetic growth profiling, strain panel (AID 1159580);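 further: tested at 20 µM; growth read once vehicle control cultures reached saturation at 30 °C; 1 = growth at the plate median or of vehicle wells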
Conditions: growth OD

Measured: normalized growth

CN1CCc2cccc3c2C1Cc1ccc(O)c(O)c1-3 (stereo not drawn)
inactive: S. cerevisiae deletion strains, locus YKL009W, strain mrt4, stronger effect = lower value 1.01 | S. cerevisiae deletion strains, locus YKL068W, stronger effect = lower value 0.996 | S. cerevisiae deletion strains, locus YKL085W, strain MDH1 (second series), stronger effect = lower value 1 | S. cerevisiae deletion strains, locus YKL085W, strain MDH1, stronger effect = lower value 1 | S. cerevisiae deletion strains, locus YKL190W, strain CNB1, stronger effect = lower value 1.01 | S. cerevisiae deletion strains, locus YKR001C, strain vps1, stronger effect = lower value 1 | S. cerevisiae deletion strains, locus YKR026C, strain gcn3, stronger effect = lower value 1.01 | S. cerevisiae deletion strains, locus YKR091W, strain srl3, stronger effect = lower value 0.993 | S. cerevisiae deletion strains, locus YLL001W, strain dnm1, stronger effect = lower value 0.967 | S. cerevisiae deletion strains, locus YLL026W, stronger effect = lower value 0.988 | S. cerevisiae deletion strains, locus YLL041C, strain sdh2, stronger effect = lower value 0.995 | S. cerevisiae deletion strains, locus YLR039C, strain RIC1, stronger effect = lower value 1.04 | S. cerevisiae deletion strains, locus YLR058C, strain SHM2, stronger effect = lower value 1.01 | S. cerevisiae deletion strains, locus YLR102C, strain apc9, stronger effect = lower value 0.997 | S. cerevisiae deletion strains, locus YLR113W, strain HOG1, stronger effect = lower value 1.02 | S. cerevisiae deletion strains, locus YLR221C, strain rsa3, stronger effect = lower value 0.932 | S. cerevisiae deletion strains, locus YLR258W, strain gsy2, stronger effect = lower value 0.958 | S. cerevisiae deletion strains, locus YLR262C, strain YPT6, stronger effect = lower value 1.09 | S. cerevisiae deletion strains, locus YLR268W, strain sec22, stronger effect = lower value 1.01 | S. cerevisiae deletion strains, locus YLR330W, strain CHS5, stronger effect = lower value 1.01 | S. cerevisiae deletion strains, locus YLR342W, strain FKS1 (second series), stronger effect = lower value 1.02 | S. cerevisiae deletion strains, locus YLR357W, strain rsc2, stronger effect = lower value 0.889 | S. cerevisiae deletion strains, locus YLR370C, strain arc18, stronger effect = lower value 0.96 | S. cerevisiae deletion strains, locus YLR371W, strain rom2, stronger effect = lower value 0.996 | S. cerevisiae deletion strains, locus YLR384C, strain iki3, stronger effect = lower value 1 | S. cerevisiae deletion strains, locus YLR418C, strain cdc73, stronger effect = lower value 1.01 | S. cerevisiae deletion strains, locus YML016C, strain PPZ1, stronger effect = lower value 1.01 | S. cerevisiae deletion strains, locus YML032C, strain rad52, stronger effect = lower value 0.99 | S. cerevisiae deletion strains, locus YML120C, strain ndi1, stronger effect = lower value 0.993 | S. cerevisiae deletion strains, locus YML124C, strain tub3, stronger effect = lower value 0.99 | S. cerevisiae deletion strains, locus YMR078C, strain ctf18, stronger effect = lower value 0.988 | S. cerevisiae deletion strains, locus YMR125W, strain sto1, stronger effect = lower value 0.966 | S. cerevisiae deletion strains, locus YMR129W, stronger effect = lower value 1 | S. cerevisiae deletion strains, locus YMR205C, strain PFK2, stronger effect = lower value 0.93 | S. cerevisiae deletion strains, locus YMR223W, strain ubp8, stronger effect = lower value 0.994 | S. cerevisiae deletion strains, locus YMR231W, strain pep5, stronger effect = lower value 0.972 | S. cerevisiae deletion strains, locus YMR307W, strain GAS1, stronger effect = lower value 1.03 | S. cerevisiae deletion strains, locus YNL067W, strain RPL9B, stronger effect = lower value 0.998 | S. cerevisiae deletion strains, locus YNL128W, strain TEP1, stronger effect = lower value 1.01 and 0.937 | S. cerevisiae deletion strains, locus YNL153C, strain GIM3, stronger effect = lower value 1 | S. cerevisiae deletion strains, locus YNL175C, strain NOP13, stronger effect = lower value 0.96 | S. cerevisiae deletion strains, locus YNL183C, strain NPR1, stronger effect = lower value 0.984 | S. cerevisiae deletion strains, locus YNL197C, strain WHI3, stronger effect = lower value 0.931 | S. cerevisiae deletion strains, locus YNL224C, strain SQS1, stronger effect = lower value 1.05 | S. cerevisiae deletion strains, locus YNL233W, strain BNI4, stronger effect = lower value 1.01 | S. cerevisiae deletion strains, locus YNL250W, strain rad50, stronger effect = lower value 1.01 | S. cerevisiae deletion strains, locus YNL271C, strain bni1, stronger effect = lower value 0.985 | S. cerevisiae deletion strains, locus YNL298W, strain CLA4, stronger effect = lower value 0.992 | S. cerevisiae deletion strains, locus YNL307C, strain MCK1, stronger effect = lower value 0.991 | S. cerevisiae deletion strains, locus YNL322C, strain KRE1 (second series), stronger effect = lower value 1.01 | S. cerevisiae deletion strains, locus YNR049C, strain mso1, stronger effect = lower value 0.98 | S. cerevisiae deletion strains, locus YNR052C, strain pop2, stronger effect = lower value 0.987 | S. cerevisiae deletion strains, locus YOL006C, strain TOP1, stronger effect = lower value 0.926 | S. cerevisiae deletion strains, locus YOL012C, strain htz1 1.12 | S. cerevisiae deletion strains, locus YOL147C, strain pex11, stronger effect = lower value 0.992 | S. cerevisiae deletion strains, locus YOR001W, strain rrp6, stronger effect = lower value 0.944 | S. cerevisiae deletion strains, locus YOR061W, strain CKA2, stronger effect = lower value 1.02 | S. cerevisiae deletion strains, locus YOR069W, strain VPS5, stronger effect = lower value 1.01 | S. cerevisiae deletion strains, locus YOR080W, strain dia2, stronger effect = lower value 0.993 | S. cerevisiae deletion strains, locus YOR136W, strain idh2, stronger effect = lower value 0.987 | S. cerevisiae deletion strains, locus YOR144C, strain elg1, stronger effect = lower value 0.998 | S. cerevisiae deletion strains, locus YOR184W, strain ser1, stronger effect = lower value 1.02 | S. cerevisiae deletion strains, locus YOR231W, strain MKK1, stronger effect = lower value 1.06 | S. cerevisiae deletion strains, locus YOR290C, strain snf2, stronger effect = lower value 0.979 | S. cerevisiae deletion strains, locus YOR316C, strain cot1, stronger effect = lower value 0.992 | S. cerevisiae deletion strains, locus YPL078C, strain atp4, stronger effect = lower value 0.988 | S. cerevisiae deletion strains, locus YPL106C, strain sse1, stronger effect = lower value 0.94 | S. cerevisiae deletion strains, locus YPL240C, strain hsp82, stronger effect = lower value 1.01 | S. cerevisiae deletion strains, locus YPL256C, strain CLN2, stronger effect = lower value 1.06 | S. cerevisiae deletion strains, locus YPR119W, strain clb2, stronger effect = lower value 0.994 | S. cerevisiae deletion strains, locus YPR141C, strain kar3, stronger effect = lower value 0.997 | S. cerevisiae deletion strains, locus YPR163C, strain tif3, stronger effect = lower value 0.986 | S. cerevisiae deletion strains, locus YPR167C, strain met16, stronger effect = lower value 0.998 | S. cerevisiae deletion strains, strain wtn01, stronger effect = lower value 1 | S. cerevisiae strains, strain wild type, stronger effect = lower value 1.01
active: S. cerevisiae deletion strains, locus YKL160W, strain elf1, stronger effect = lower value 0.871 | S. cerevisiae deletion strains, locus YLR027C, strain aat2, stronger effect = lower value 0.918 | S. cerevisiae deletion strains, locus YLR262C, strain YPT6 (second series), stronger effect = lower value 0.645 | S. cerevisiae deletion strains, locus YLR320W, strain mms22, stronger effect = lower value 0.8 | S. cerevisiae deletion strains, locus YLR342W, strain FKS1, stronger effect = lower value 0.855 | S. cerevisiae deletion strains, locus YMR058W, strain fet3, stronger effect = lower value 0.573 | S. cerevisiae deletion strains, locus YNL071W, strain lat1, stronger effect = lower value 0.627 | S. cerevisiae deletion strains, locus YNL209W, strain ssb2, stronger effect = lower value 0.808 | S. cerevisiae deletion strains, locus YNL248C, strain rpa49, stronger effect = lower value 0.858 | S. cerevisiae deletion strains, locus YOR070C, strain gyp1, stronger effect = lower value 0.864 | S. cerevisiae deletion strains, locus YOR083W, strain WHI5 (second series), stronger effect = lower value 0.815 | S. cerevisiae deletion strains, locus YOR083W, strain WHI5, stronger effect = lower value 0.875 | S. cerevisiae deletion strains, locus YOR106W, strain vam3, stronger effect = lower value 0.607 | S. cerevisiae deletion strains, locus YOR265W, strain rbl2, stronger effect = lower value 0.91 | S. cerevisiae deletion strains, locus YOR270C, strain vph1, stronger effect = lower value 0.597 | S. cerevisiae deletion strains, locus YPL051W, strain arl3, stronger effect = lower value 0.746 | S. cerevisiae deletion strains, locus YPL241C, strain CIN2, stronger effect = lower value 0.311
1 (inactive) and 0.35 (active): S. cerevisiae deletion strains, locus YJR075W, strain HOC1, stronger effect = lower value
